# Source: PubChem BioAssay (NCATS)
# Inconclusive results are not listed. The source made the active and inactive calls. Unless noted, calls follow the shape of the dose curve; as a rule, active = well fitted cell-killing curve with a large enough effect; inconclusive = small, poorly fitted or top-dose-only effect, or effect the other way; inactive = no such curve, though single readings can be large or run the other way.
# What was measured:
# [1] = Quantitative High-Throughput drug screen in 47 multiple myeloma cell lines against the NCATS MIPE library collection: KMS28PE_JCRB cell viability assay (AID 1918983); also: nearly all actives have a fitted effect of over 35% in size
# How it was run: (§1)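 MIPE 4.0 approved/investigational drugs; 500 cells/well; 48 h 37 °C humidified 5% CO2; CTG luminescence readout; DMSO = 100%, media = 0% viability.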
# [2] = Quantitative High-Throughput drug screen in 47 multiple myeloma cell lines against the NCATS MIPE library collection: L363_DSMZ cell viability assay (AID 1918984); also: nearly all actives have a fitted effect of over 40% in size
# How it was run: as §1
# [3] = Quantitative High-Throughput drug screen in 47 multiple myeloma cell lines against the NCATS MIPE library collection: KMS34_JCRB cell viability assay (AID 1918985); also: nearly all actives have a fitted effect of over 40% in size
# How it was run: as §1
# [4] = Quantitative High-Throughput drug screen in 47 multiple myeloma cell lines against the NCATS MIPE library collection: OCIMY5_PLB cell viability assay (AID 1918988); also: nearly all actives have a fitted effect of over 65% in size
# How it was run: as §1
# [5] = Quantitative High-Throughput drug screen in 47 multiple myeloma cell lines against the NCATS MIPE library collection: OPM1_PLB cell viability assay (AID 1918989); also: nearly all actives have a fitted effect of over 40% in size
# How it was run: as §1
# [6] = Quantitative High-Throughput drug screen in 47 multiple myeloma cell lines against the NCATS MIPE library collection: XG6_PLB cell viability assay (AID 1919865); also: nearly all actives have a fitted effect of over 40% in size
# How it was run: as §1
# [7] = Quantitative High-Throughput drug screen in 47 multiple myeloma cell lines against the NCATS MIPE library collection: XG1_PLB cell viability assay (AID 1919866); also: nearly all actives have a fitted effect of over 35% in size
# How it was run: as §1
# [8] = Quantitative High-Throughput drug screen in 47 multiple myeloma cell lines against the NCATS MIPE library collection: VP6_DJ cell viability assay (AID 1919867); also: nearly all actives have a fitted effect of over 40% in size
# How it was run: as §1
# [9] = Quantitative High-Throughput drug screen in 47 multiple myeloma cell lines against the NCATS MIPE library collection: UTMC2_PLB cell viability assay (AID 1919868); settings: CellTiter-Glo ATP luminescence, 48 h; viability (% of DMSO control): at 45.8 µM (top of the series) unless noted; also: nearly all actives have a fitted effect of over 55% in size
# How it was run: as §1
# [10] = Quantitative High-Throughput drug screen in 47 multiple myeloma cell lines against the NCATS MIPE library collection: PE2_PLB cell viability assay (AID 1919869); also: nearly all actives have a fitted effect of over 35% in size
# How it was run: as §1
# [11] = Quantitative High-Throughput drug screen in 47 multiple myeloma cell lines against the NCATS MIPE library collection: PCM6_Riken cell viability assay (AID 1919870); also: nearly all actives have a fitted effect of over 30% in size
# How it was run: as §1
# [12] = Quantitative High-Throughput drug screen in 47 multiple myeloma cell lines against the NCATS MIPE library collection: OPM2_DSMZ cell viability assay (AID 1919872); also: nearly all actives have a fitted effect of over 30% in size
# How it was run: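 CellTiter-Glo ATP luminescence gave viability after 48 h compound treatment at 37C of 500 multiple myeloma cells per well. Normalisation used DMSO-only wells as 100% and media-only wells as 0% viability; primary qHTS of approved and investigational drugs.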
# [13] = Quantitative High-Throughput drug screen in 47 multiple myeloma cell lines against the NCATS MIPE library collection: KMS11_JCRBsus cell viability assay (AID 1919873); also: nearly all actives have a fitted effect of over 50% in size
# How it was run: as §1
# [14] = Quantitative High-Throughput drug screen in 47 multiple myeloma cell lines against the NCATS MIPE library collection: KMS28BM_JCRB cell viability assay (AID 1919874); also: nearly all actives have a fitted effect of over 35% in size
# How it was run: as §1
# [15] = qHTS drug screen for cell cycle checkpoint inhibitors in PARPi-resistant BRCA-mutant ovarian cancer cell lines. (AID 1963452; calls by dose curve); settings: PEO1/OlaR viability, CellTiter-Glo luminescence, 96 h; for Z-AUC: stronger effect = lower value
# How it was run: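 PEO1, PEO4 and PEO1/OlaR ovarian cancer cells, 600 per well, exposed 96 h at 37C to a dilution series. Viability read by CellTiter-Glo luminescence, normalized to DMSO and empty wells; activity summarized as Z-AUC.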
# [16] = Quantitative High-Throughput drug screen in 47 multiple myeloma cell lines against the NCATS MIPE library collection: SKMM1_PLB cell viability assay (AID 1919863); settings: SKMM1 myeloma viability, CellTiter-Glo ATP, 48 h; viability: stronger effect = lower value; also: nearly all actives have a fitted effect of over 35% in size
# How it was run: as §1
# [17] = Quantitative High-Throughput drug screen in 47 multiple myeloma cell lines against the NCATS MIPE library collection: U266_ATCC cell viability assay (AID 1919864); also: nearly all actives have a fitted effect of over 35% in size
# How it was run: as §1
# [18] = Quantitative High-Throughput drug screen in 47 multiple myeloma cell lines against the NCATS MIPE library collection: RPMI8226_ATCC cell viability assay (AID 1919871); also: nearly all actives have a fitted effect of over 30% in size
# How it was run: as §1
# [19] = qHTS for identification of novel therapeutic agents for treatment of microphthalmiaassociated transcription factor (MiT) renal cell carcinoma (RCC) (AID 1963991; calls by dose curve); settings: CellTiter-Glo, 48 h; for Potency: active = Z-AUC below -0.8 in all three lines; for z-score: stronger effect = lower value
# How it was run: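 Three TFE3-fusion RCC cell lines (UOK109, UOK124, UOK145), 500 cells/well, were exposed to the 1912-compound MIPE 4.0 library for 48 hours at 37 C. Viability was read by CellTiter-Glo luminescence, normalised to DMSO (100%) and empty wells (0%), with 11-concentration curve fits.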
# [20] = measured here: PEO1 parental Z-AUC
# [21] = TFE3-RCC UOK109 viability, measured here: UOK109 Z-AUC
# [22] = TFE3-RCC viability, measured here: UOK124 Z-AUC
# [23] = TFE3-RCC viability, measured here: UOK145 Z-AUC
# Potency is read from the fitted curve at half-maximal effect.
structure (smiles),measurement,setting,value
Cn1cc(-c2[nH]c3cc(NC(=O)[C@H](N)C4CCCCC4)cc4c3c2C=NNC4=O)cn1,Potency,[1],1480 nM (active)
same,Potency,[2],118 nM (active)
same,Potency,[3],4690 nM (active)
same,Potency,[4],1480 nM (active)
same,Potency,[5],1180 nM (active)
same,Potency,[6],209 nM (active)
same,Potency,[7],209 nM (active)
same,Potency,[8],1870 nM (active)
same,Potency,[9],74.3 nM (active)
same,Potency,[10],372 nM (active)
same,Potency,[11],1050 nM (active)
same,Potency,[12],7430 nM (active)
same,Potency,[13],2640 nM (active)
same,Potency,[14],1320 nM (active)
same,Z-AUC,[15],-0.173 (inactive)
same,Z-AUC,[15]; [20],-0.184
same,Z-AUC,[15]; measured here: PEO4 Z-AUC,-0.421
CC(C)C[C@H](NC(=O)CNC(=O)c1cc(Cl)ccc1Cl)B(O)O,Potency,[1],83.3 nM (active)
same,Potency,[2],132 nM (active)
same,Potency,[3],59 nM (active)
same,Potency,[4],37.2 nM (active)
same,Potency,[16],296 nM (active)
same,Potency,[17],83.3 nM (active)
same,Potency,[6],37.2 nM (active)
same,Potency,[7],46.9 nM (active)
same,Potency,[8],37.2 nM (active)
same,Potency,[10],41.8 nM (active)
same,Potency,[11],66.2 nM (active)
same,Potency,[18],166 nM (active)
same,Potency,[12],132 nM (active)
same,Potency,[13],52.6 nM (active)
same,Potency,[14],66.2 nM (active)
same,Z-AUC,[15],-0.869 (inactive)
same,Z-AUC,[15]; [20],-1.48
same,Z-AUC,[15]; measured here: PEO4 Z-AUC,-1.83
same,Potency,[19]; TFE3-RCC UOK109 viability,372 nM (active)
same,z-score,[19]; [21],-1.3
same,z-score,[19]; [22],-1.47
same,z-score,[19]; [23],-2.81
COC(=O)[C@]12CCC(C)(C)C[C@@H]1[C@@H]1C(=O)C=C3[C@@]4(C)C=C(C#N)C(=O)C(C)(C)[C@@H]4CC[C@@]3(C)[C@]1(C)CC2,Potency,[1],526 nM (active)
same,Potency,[2],526 nM (active)
same,Potency,[3],662 nM (active)
same,Potency,[4],209 nM (active)
same,Potency,[5],209 nM (active)
same,Potency,[16],469 nM (active)
same,Potency,[17],264 nM (active)
same,Potency,[6],372 nM (active)
same,Potency,[7],166 nM (active)
same,Potency,[8],264 nM (active)
same,Potency,[9],372 nM (active)
same,Potency,[10],332 nM (active)
same,Potency,[11],332 nM (active)
same,Potency,[18],526 nM (active)
same,Potency,[12],833 nM (active)
same,Potency,[13],187 nM (active)
same,Potency,[19]; TFE3-RCC UOK109 viability,1180 nM (active)
same,z-score,[19]; [21],-1.73
same,z-score,[19]; [22],-1.69
same,z-score,[19]; [23],-1.96
OCc1ccc(-c2ccc(-c3ccc(CO)s3)o2)s1,Potency,[1],29600 nM (active)
same,Potency,[2],inactive
same,Potency,[3],18700 nM (active)
same,Potency,[4],16600 nM (active)
same,Potency,[5],6620 nM (active)
same,Potency,[16],20900 nM (active)
same,Potency,[17],3320 nM (active)
same,Potency,[6],16600 nM (active)
same,Potency,[7],6620 nM (active)
same,Potency,[8],20900 nM (active)
same,Potency,[10],3720 nM (active)
same,Potency,[18],23500 nM (active)
same,Potency,[12],23500 nM (active)
same,Potency,[13],11800 nM (active)
same,Z-AUC,[15],1.64 (inactive)
same,Z-AUC,[15]; [20],1.79
same,Z-AUC,[15]; measured here: PEO4 Z-AUC,1.79
CC(C)c1noc(N2CCC(COc3ccc(-c4ccc(S(C)(=O)=O)cc4)nc3)CC2)n1,Potency,[1],16600 nM (active)
same,Potency,[2],inactive
same,Potency,[3],inactive
same,Potency,[4],8330 nM (active)
same,Potency,[5],inactive
same,Potency,[17],inactive
same,Potency,[6],3720 nM (active)
same,Potency,[7],2640 nM (active)
same,Potency,[8],7430 nM (active)
same,Potency,[10],inactive
same,Potency,[18],7430 nM (active)
same,Potency,[12],inactive
same,Potency,[13],1180 nM (active)
same,Z-AUC,[15],-0.00574 (inactive)
same,Z-AUC,[15]; [20],-0.198
same,Z-AUC,[15]; measured here: PEO4 Z-AUC,1.01
same,z-score,[19]; [21],0.525
same,z-score,[19]; [22],0.308
same,z-score,[19]; [23],0.324
CCC[C@H](NC(=O)C(C#N)=Cc1cccc(Br)n1)c1ccccc1,Potency,[1],2960 nM (active)
same,Potency,[2],7430 nM (active)
same,Potency,[3],4690 nM (active)
same,Potency,[4],2090 nM (active)
same,Potency,[5],935 nM (active)
same,Potency,[17],5900 nM (active)
same,Potency,[6],2350 nM (active)
same,Potency,[7],1660 nM (active)
same,Potency,[8],2090 nM (active)
same,Potency,[9],2090 nM (active)
same,Potency,[10],2090 nM (active)
same,Potency,[11],1050 nM (active)
same,Potency,[18],2960 nM (active)
same,Potency,[12],5260 nM (active)
same,Potency,[13],2960 nM (active)
same,Potency,[14],2640 nM (active)
NC(=O)c1c(OCc2c(F)cc(Br)cc2F)nsc1NC(=O)NCCCCN1CCCC1,Potency,[1],18700 nM (active)
same,Potency,[2],inactive
same,Potency,[3],20900 nM (active)
same,Potency,[4],23500 nM (active)
same,Potency,[5],13200 nM (active)
same,Potency,[17],29600 nM (active)
same,Potency,[6],7430 nM (active)
same,Potency,[7],8330 nM (active)
same,Potency,[8],10500 nM (active)
same,Potency,[10],23500 nM (active)
same,Potency,[11],10500 nM (active)
same,Potency,[18],23500 nM (active)
same,Potency,[12],20900 nM (active)
same,Potency,[13],20900 nM (active)
same,Z-AUC,[15],0.49 (inactive)
same,Z-AUC,[15]; [20],0.803
same,Z-AUC,[15]; measured here: PEO4 Z-AUC,0.754
CC(=O)OCCN1C(=O)c2c(C)nc3ccc(S(=O)(=O)N4CCOCC4)cc3c2C1=O,Potency,[1],inactive
same,Potency,[2],inactive
same,Potency,[3],inactive
same,Potency,[4],inactive
same,Potency,[5],inactive
same,Potency,[6],inactive
same,Potency,[7],inactive
same,Potency,[10],inactive
same,Potency,[11],inactive
same,Potency,[18],inactive
same,Potency,[12],inactive
same,Potency,[13],inactive
same,Potency,[14],inactive
same,Z-AUC,[15],1.23 (inactive)
same,Z-AUC,[15]; [20],1.34
same,Z-AUC,[15]; measured here: PEO4 Z-AUC,1.26
C=CCn1c(=O)c2cnc(Nc3ccc(N4CCN(C)CC4)cc3)nc2n1-c1cccc(C(C)(C)O)n1,Potency,[1],590 nM (active)
same,Potency,[2],83.3 nM (active)
same,Potency,[3],14.8 nM (active)
same,Potency,[4],332 nM (active)
same,Potency,[5],590 nM (active)
same,Potency,[16],469 nM (active)
same,Potency,[7],166 nM (active)
same,Potency,[8],372 nM (active)
same,Potency,[9],148 nM (active)
same,Potency,[10],235 nM (active)
same,Potency,[11],469 nM (active)
same,Potency,[18],2350 nM (active)
same,Potency,[12],1180 nM (active)
same,Potency,[13],264 nM (active)
same,Potency,[15],138 nM (active)
same,Z-AUC,[15]; [20],-1.63
same,Z-AUC,[15]; measured here: PEO4 Z-AUC,-1.42
same,Potency,[19]; TFE3-RCC UOK109 viability,235 nM (active)
same,z-score,[19]; [21],-1.89
same,z-score,[19]; [22],-1.72
same,z-score,[19]; [23],-2.1
